According to PubChem BioAssay AID1159580 (chemical genetic matrix, 2015):
Several values for one entry are separate records, joined by “and”; a condition that tells them apart may be missing. Equal entries are not always repeated. About 2,000 (36%) of roughly 5,500 compounds were called active. Not shown: some 18% with an inconclusive outcome. Cut-off read from the data, not from the text of the source: active = normalized growth mostly below about 0.91 (no sharp cut-off); inconclusive = no clear call, values can overlap the other calls; inactive = mostly above about 0.92. The list shows a part of the results.

Assay: chemical genetic growth profiling, strain panel (AID 1159580);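 note: tested at 20 µM; growth read once vehicle control cultures reached saturation at 30 °C; 1 = growth at the plate median or of vehicle wells; lower values mean less growth of the strain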
Settings: S. cerevisiae deletion strains, growth OD

Measured: normalized growth

C[C@]12CCC3c4ccc(O)cc4CCC3C1C[C@@H](O)[C@@H]2O (some centres undefined)
inactive: locus YAL013W, strain DEP1, hits give low values 0.994 | locus YAL021C, strain ccr4, hits give low values 1.01 | locus YAL026C, strain drs2, hits give low values 1 | locus YAL030W, strain snc1, hits give low values 1.02 | locus YBL061C, strain skt5, hits give low values 1.02 | locus YBR009C, strain hhf1, hits give low values 1.02 | locus YBR021W, strain FUR4, hits give low values 1.01 | locus YBR023C, strain chs3, hits give low values 1.03 | locus YBR171W, strain sec66, hits give low values 1.02 | locus YBR229C, strain ROT2, hits give low values 0.962 | locus YBR231C, strain swc5, hits give low values 0.988 | locus YBR279W, strain paf1, hits give low values 1.04 | locus YCL011C, strain gbp2, hits give low values 1.05 | locus YCL016C, strain dcc1, hits give low values 1.05 | locus YCL029C, strain bik1, hits give low values 0.984 | locus YCL061C, strain MRC1, hits give low values 1.03 | locus YCL069W, strain vba3, hits give low values 1.01 | locus YCR088W, strain abp1, hits give low values 1.01 | locus YDL005C, strain med2, hits give low values 1.02 | locus YDL035C, strain GPR1, hits give low values 0.969 | locus YDL040C, strain nat1, hits give low values 1.01 | locus YDL074C, strain BRE1, hits give low values 0.951 | locus YDL101C, strain DUN1, hits give low values 0.997 | locus YDL185W, strain tfp1, hits give low values 0.974 | locus YDL192W, strain arf1, hits give low values 0.985 | locus YDR001C, strain nth1, hits give low values 1.01 | locus YDR069C, strain doa4, hits give low values 1 | locus YDR101C, strain arx1, hits give low values 0.945 | locus YDR137W, strain rgp1, hits give low values 1.06 | locus YDR150W, strain NUM1, hits give low values 0.989 | locus YDR159W, strain sac3, hits give low values 0.979 | locus YDR162C, strain NBP2, hits give low values 0.968 | locus YDR195W, strain ref2 0.999 | locus YDR297W, strain sur2, hits give low values 1.03 | locus YDR318W, strain mcm21, hits give low values 1 | locus YDR334W, strain swr1, hits give low values 1.02 | locus YDR335W, strain msn5, hits give low values 1.02 | locus YDR388W, hits give low values 0.982 | locus YDR392W, strain spt3, hits give low values 1.01 | locus YDR502C, strain sam2, hits give low values 0.993 | locus YEL003W, strain gim4, hits give low values 0.994 | locus YEL037C, strain rad23, hits give low values 1.01 | locus YEL061C, strain CIN8 (second series), hits give low values 1.01 | locus YEL061C, strain CIN8, hits give low values 0.997 | locus YER015W, strain faa2, hits give low values 1.02 | locus YER016W, strain bim1, hits give low values 1 | locus YER110C, hits give low values 0.983 | locus YER111C, strain swi4, hits give low values 1.03 | locus YER155C, strain BEM2 (second series), hits give low values 1.02 | locus YER155C, strain BEM2, hits give low values 0.993 | locus YER167W, strain BCK2, hits give low values 1 | locus YFR010W, strain ubp6, hits give low values 1.01 | locus YGL078C, strain dbp3, hits give low values 0.995 | locus YGL086W, strain mad1, hits give low values 0.971 | locus YGL167C, strain pmr1, hits give low values 1.03 | locus YGL173C, strain kem1, hits give low values 1.01 | locus YGL227W, strain vid30, hits give low values 1.02 | locus YGL240W, strain doc1, hits give low values 1.03 | locus YGL248W, strain PDE1, hits give low values 0.988 | locus YGL253W, strain hxk2, hits give low values 1 | locus YGR135W, strain pre9, hits give low values 1.07 | locus YGR252W, strain gcn5, hits give low values 1.07 | locus YHR013C, strain ard1, hits give low values 1.05 | locus YHR027C, strain rpn1, hits give low values 1.02 | locus YHR030C, strain SLT2, hits give low values 0.993 and 1.01 | locus YHR079C, strain IRE1 (second series), hits give low values 0.987 | locus YHR079C, strain IRE1, hits give low values 0.992 | locus YHR094C, strain hxt1, hits give low values 0.984 | locus YHR129C, strain ARP1, hits give low values 0.994 | locus YHR142W, strain chs7, hits give low values 1.02 | locus YHR200W, strain rpn10, hits give low values 1 | locus YIL066C, strain RNR3, hits give low values 0.977 | locus YIL073C, strain SPO22, hits give low values 0.991 | locus YIL125W, strain kgd1, hits give low values 0.985 | locus YIR030C, strain dcg1, hits give low values 0.994 | locus YJL092W, strain hpr5, hits give low values 1.02 | locus YJL095W, strain BCK1 (second series), hits give low values 1.02 | locus YJL095W, strain BCK1, hits give low values 1 and 0.994 | locus YJL115W, strain asf1, hits give low values 1.02 | locus YJL129C, strain trk1, hits give low values 1.03 | locus YJL134W, strain LCB3, hits give low values 0.989 | locus YJL154C, strain vps35, hits give low values 1.01 | locus YJL164C, strain tpk1, hits give low values 1.01 | locus YJL166W, strain qcr8, hits give low values 1.05 | locus YJL168C, strain set2, hits give low values 1.01 | locus YJL187C, strain SWE1 (second series), hits give low values 0.996 | locus YJL187C, strain SWE1, hits give low values 1.04 | locus YJR043C, strain POL32, hits give low values 0.976 | locus YJR066W, strain TOR1, hits give low values 0.97 | locus YJR075W, strain HOC1, hits give low values 0.992 | locus YKL009W, strain mrt4, hits give low values 0.973 | locus YKL068W, hits give low values 0.986 | locus YKL085W, strain MDH1 (second series), hits give low values 1.01 | locus YKL085W, strain MDH1, hits give low values 1.01 | locus YKL160W, strain elf1, hits give low values 1.05 | locus YKR001C, strain vps1, hits give low values 0.972 | locus YKR026C, strain gcn3, hits give low values 1.02 | locus YKR091W, strain srl3, hits give low values 1.02 | locus YLL001W, strain dnm1, hits give low values 1.05 | locus YLL026W, hits give low values 1.02 | locus YLL041C, strain sdh2, hits give low values 1.01 | locus YLR027C, strain aat2, hits give low values 1.01 | locus YLR039C, strain RIC1, hits give low values 1.03 | locus YLR058C, strain SHM2, hits give low values 0.977 | locus YLR102C, strain apc9, hits give low values 0.996 | locus YLR113W, strain HOG1, hits give low values 0.97 | locus YLR221C, strain rsa3, hits give low values 1.05 | locus YLR258W, strain gsy2, hits give low values 1.01 | locus YLR262C, strain YPT6 (second series), hits give low values 1.04 | locus YLR262C, strain YPT6, hits give low values 0.925 | locus YLR268W, strain sec22, hits give low values 0.987 | locus YLR320W, strain mms22, hits give low values 1.07 | locus YLR330W, strain CHS5, hits give low values 0.984 | locus YLR342W, strain FKS1 (second series), hits give low values 0.999 | locus YLR342W, strain FKS1, hits give low values 1.02 | locus YLR357W, strain rsc2, hits give low values 1.03 | locus YLR370C, strain arc18, hits give low values 1.02 | locus YLR371W, strain rom2, hits give low values 1.01 | locus YLR384C, strain iki3, hits give low values 1.02 | locus YLR418C, strain cdc73, hits give low values 1.02 | locus YML016C, strain PPZ1, hits give low values 0.989 | locus YML032C, strain rad52, hits give low values 0.967 | locus YML120C, strain ndi1, hits give low values 1.04 | locus YML124C, strain tub3, hits give low values 0.996 | locus YMR058W, strain fet3, hits give low values 1.01 | locus YMR078C, strain ctf18, hits give low values 0.991 | locus YMR125W, strain sto1, hits give low values 1.02 | locus YMR129W, hits give low values 1 | locus YMR205C, strain PFK2, hits give low values 1.04 | locus YMR223W, strain ubp8, hits give low values 1.02 | locus YMR231W, strain pep5, hits give low values 1.02 | locus YMR307W, strain GAS1, hits give low values 0.954 | locus YNL067W, strain RPL9B, hits give low values 0.994 | locus YNL071W, strain lat1, hits give low values 1.02 | locus YNL153C, strain GIM3, hits give low values 0.976 | locus YNL183C, strain NPR1, hits give low values 0.962 | locus YNL209W, strain ssb2, hits give low values 1.03 | locus YNL233W, strain BNI4, hits give low values 0.987 | locus YNL248C, strain rpa49, hits give low values 1.05 | locus YNL250W, strain rad50, hits give low values 0.987 | locus YNL271C, strain bni1, hits give low values 0.991 | locus YNL298W, strain CLA4, hits give low values 0.99 | locus YNL307C, strain MCK1, hits give low values 0.999 | locus YNL322C, strain KRE1 (second series), hits give low values 1.05 | locus YNR049C, strain mso1, hits give low values 1.02 | locus YNR052C, strain pop2, hits give low values 0.982 | locus YOL012C, strain htz1 1.25 | locus YOL147C, strain pex11, hits give low values 0.993 | locus YOR001W, strain rrp6, hits give low values 0.998 | locus YOR061W, strain CKA2, hits give low values 0.973 | locus YOR069W, strain VPS5, hits give low values 0.997 | locus YOR070C, strain gyp1, hits give low values 1.02 | locus YOR080W, strain dia2, hits give low values 1.02 | locus YOR083W, strain WHI5, hits give low values 1.06 | locus YOR106W, strain vam3, hits give low values 1.03 | locus YOR136W, strain idh2, hits give low values 0.987 | locus YOR144C, strain elg1, hits give low values 0.993 | locus YOR184W, strain ser1, hits give low values 1 | locus YOR231W, strain MKK1, hits give low values 0.972 | locus YOR265W, strain rbl2, hits give low values 1.02 | locus YOR270C, strain vph1, hits give low values 1.04 | locus YOR290C, strain snf2, hits give low values 0.975 | locus YOR316C, strain cot1, hits give low values 0.985 | locus YPL051W, strain arl3, hits give low values 1.02 | locus YPL078C, strain atp4, hits give low values 1.05 | locus YPL106C, strain sse1, hits give low values 1.06 | locus YPL240C, strain hsp82, hits give low values 1.03 | locus YPL241C, strain CIN2, hits give low values 0.989 | locus YPL256C, strain CLN2, hits give low values 1 | locus YPR119W, strain clb2, hits give low values 0.989 | locus YPR141C, strain kar3, hits give low values 0.989 | locus YPR163C, strain tif3, hits give low values 0.996 | locus YPR167C, strain met16, hits give low values 0.999 | strain wtn01, hits give low values 1.01
